# About 1,200 (1.2%) of roughly 96,000 compounds were called active. The sample holds actives, similar compounds and a random draw of the others, so the mix is not that of the screen. No stated cut-off is given here; in the data, active means activation fold above about 2; inactive means the rest.
# Biological target: Alkaline phosphatase, placental type (Homo sapiens) (UniProt P05187)
# Experiment: PLAP enzyme activators, biochemical, luminescence, HTS (AID 696)
# Conditions: purified PLAP enzyme, luminescent substrate read-out; at 20 µM; active compounds read high
# Chain of Alkaline phosphatase, placental type (Homo sapiens) (P05187 whole entry, looked up): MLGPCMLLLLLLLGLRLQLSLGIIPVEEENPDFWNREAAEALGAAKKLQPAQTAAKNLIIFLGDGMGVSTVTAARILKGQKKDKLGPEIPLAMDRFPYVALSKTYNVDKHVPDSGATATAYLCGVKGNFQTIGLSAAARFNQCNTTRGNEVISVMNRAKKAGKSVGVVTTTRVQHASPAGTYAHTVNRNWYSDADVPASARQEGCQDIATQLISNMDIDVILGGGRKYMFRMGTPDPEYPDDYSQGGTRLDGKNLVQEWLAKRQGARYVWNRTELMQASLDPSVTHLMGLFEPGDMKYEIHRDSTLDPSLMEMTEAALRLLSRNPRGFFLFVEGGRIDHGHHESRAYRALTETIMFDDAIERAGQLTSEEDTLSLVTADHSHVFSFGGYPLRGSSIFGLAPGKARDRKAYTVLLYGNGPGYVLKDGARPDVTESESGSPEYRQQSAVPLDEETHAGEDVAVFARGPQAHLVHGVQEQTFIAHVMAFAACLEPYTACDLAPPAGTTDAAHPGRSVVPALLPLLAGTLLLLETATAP
row,SMILES,activation fold
1,O=C(/C=C\NCC(=O)c1ccccc1)c1ccccc1,0.9 (inactive)
2,CCCCCCCC(=O)NC(Nc1ccccc1OC)C(Cl)(Cl)Cl (stereo not given),0.9 (inactive)
3,Cc1ccc(S(=O)(=O)Nc2nc(C)cc(-n3nc(C)cc3C)n2)cc1,1.4 (inactive)
4,Cc1nnc(NC(=O)CCCOc2ccccc2)s1,1 (inactive)
5,CCOc1cccc(C(=O)Nc2cnn(Cc3ccccc3)c2)c1,0.7 (inactive)
6,O=C(Nc1nnc(C2CC2)s1)c1ccccn1,2.3 (active)
7,CCOc1ccc2nc(N3CCCN(C(=O)Nc4ccccc4C)CC3)c(C#N)cc2c1,2 (active)
8,O=C(O)c1cnn2c(C(F)(F)F)cc(-c3ccccc3)nc12,0.9 (inactive)
9,Cc1ccc2[nH]c(=O)c(CN(CCCN(C)C)C(=O)Nc3cccc(Cl)c3)cc2c1,1.5 (inactive)
10,COc1ccccc1NC1=NC2(CCCC2)N=C(N)N1,0.8 (inactive)
11,CCOc1ccccc1N(CC(=O)NC1CCCCC1)C(=O)CCCC(=O)Nc1ccccn1,2 (active)
12,CCN(CC)S(=O)(=O)c1ccc2nc(COC(=O)c3n[nH]c4ccccc34)[nH]c2c1,1.8 (inactive)
13,CC(=O)c1ccc(OCCN2CCOCC2)cc1,0.9 (inactive)
14,Cc1ccccc1C(OCC(O)CN1CCCCC1CCO)c1ccccc1 (stereo not given),2.1 (active)
15,Cc1[nH]n(-c2cccc(Cl)c2)c(=O)c1/C=N/n1c(C)nc2ccccc2c1=O,2.1 (active)
16,COc1cc2c(cc1NC(=O)CN1CCN(S(=O)(=O)c3ccc(F)cc3)CC1)oc1ccccc12,2.2 (active)
17,COc1ccc(S(=O)(=O)Nc2ccc3oc(C)c(C(C)=O)c3c2)cc1,1.3 (inactive)
18,O=c1c2ccccc2nc(CSc2nnnn2-c2ccccc2)n1-c1ccccc1,0.9 (inactive)
19,Oc1c(C(c2ccccn2)N2CCOCC2)ccc2cccnc12 (stereo not given),2.2 (active)
20,CCOC(=O)c1nnn(-c2nonc2-n2cccc2)c1CN1CCC(C(=O)OCC)CC1,1.2 (inactive)
21,CCOC(=O)c1[nH]cnc1C(=O)NC1CCCCC1,2.2 (active)
22,COCCn1c(C)cc(C2=NNC(=Nc3ccc(F)cc3)SC2)c1C,1.2 (inactive)
23,COc1ccc(C(C#N)N2N=C(C)CC2(C)C)cc1 (stereo not given),0.9 (inactive)
24,CCc1ccc(N(CC)c2ncnc3nc[nH]c23)cc1,2 (active)
25,CCOC(=O)c1c(NC(=O)CCCN2CCOCC2)sc2c1CC(C)(C)OC2,1.5 (inactive)

row,SMILES,activation fold
1,Clc1ccc(-c2nnc(-c3ccccc3)nc2N2CCSCC2)cc1,1.4 (inactive)
2,COc1cccc2sc(Nc3nc(C)c(C(C)=O)s3)nc12,2.4 (active)
3,O=C(Nc1ccc(-n2ccnc2P(=O)(O)c2ccccc2)cc1)c1ccccc1Br,2.1 (active)
4,O=C(CNC(=O)c1ccccc1)NCC(=O)OCc1ccc(Cl)cc1,0.9 (inactive)
5,CC1(C)CC(=O)C2=C(C1)N=C1SCCC(=O)N1C2c1ccc(C(F)(F)F)cc1 (stereo not given),1.2 (inactive)
6,Cc1cc(C(=O)NCCCc2ccccc2)no1,0.9 (inactive)
7,CCN1CCC(=NNC(=O)c2ccc(C)c([N+](=O)[O-])c2)CC1,1.3 (inactive)
8,CCCOc1ccc(C2NC(=O)NC(c3ccccc3)=C2C(C)=O)cc1OCC (stereo not given),0.9 (inactive)
9,Cc1ccc(S(=O)(=O)C(C#N)c2nc3ccccc3nc2N2CCCC2)cc1C (stereo not given),1.4 (inactive)
10,COC(=O)c1ccccc1NC(=O)CN(Cc1ccc(Cl)cc1)S(C)(=O)=O,1.5 (inactive)
11,CC(C)CNC(=S)NNC(=O)c1ccccc1OC(F)F,1.6 (inactive)
12,COc1ccccc1NC(=O)CN1CCN(S(=O)(=O)c2ccc(Br)cc2)CC1,1 (inactive)
13,COc1ccc(NC(=O)C(CC(C)C)NS(=O)(=O)c2ccc3c(c2)CCN3C(C)=O)cc1OC (stereo not given),0.8 (inactive)
14,Cc1cc(N2CCN(S(=O)(=O)c3ccc(C)c(C)c3)CC2)c2ccccc2n1,2.1 (active)
15,COc1ccc2nc(N3CCCC(O)C3)c(C#N)cc2c1 (stereo not given),1.8 (inactive)
16,Cc1csc(OCC(=O)Nc2ccc(C)c(C)c2)n1,1.2 (inactive)
17,Cc1ccccc1NC(=O)c1ccccc1NS(=O)(=O)c1cccc2cccnc12,1.3 (inactive)
18,CONC(=O)c1cc(OCC(F)(F)F)ccc1OCC(F)(F)F,1 (inactive)
19,CC(Oc1ccc2ccccc2c1)C(=O)NNC(=S)NC(=O)c1ccco1 (stereo not given),2.6 (active)
20,COc1ccc(C(=O)NNC(=O)c2cnccn2)cc1[N+](=O)[O-],2.8 (active)
21,N#C/C(=C(\O)CCl)c1nnc2n1CCCCC2,0.8 (inactive)
22,Cn1c(-c2sc3cc(C(F)(F)F)cnc3c2-c2ccccc2)n[nH]c1=S,2.6 (active)
23,CC(C)NC(=O)NC(=O)COC(=O)c1ccc(NC(=O)CC#N)cc1,1.4 (inactive)
24,C=CCN(C(=O)Cn1ncc2c1-c1cc(C)ccc1OC2)c1ccccc1,1.2 (inactive)
25,CCNc1nc(N)nc(-c2cc(Cl)ccc2OC)n1,1 (inactive)

row,SMILES,activation fold
1,Cc1cc(C)cc(OCc2nnc(SCC(=O)Nc3ccccc3)o2)c1,0.8 (inactive)
2,CC(=O)NS(=O)(=O)c1ccc(NC(=S)NC(=O)C(C)(C)C)cc1,1.1 (inactive)
3,c1ccc2c(C[n+]3csc4ccccc43)cccc2c1,1.1 (inactive)
4,CC(C)c1ccc(Nc2ncccc2C#N)cc1,0.9 (inactive)
5,COC(=O)c1ccc(CSc2nnc(NC(C)C)s2)cc1,0.9 (inactive)
6,COc1ccc(Cl)cc1C(=O)NCc1cn(C)nc1C,1.1 (inactive)
7,O=C1C2C3C=CC(C4CC34)C2C(=O)N1/N=C/c1ccc(-c2ccccc2[N+](=O)[O-])o1 (stereo not given),0.9 (inactive)
8,COc1cccc(OCc2cc(/C=N/NC(=O)c3nc(Cl)c(Cl)c(N)c3Cl)ccc2OC)c1,1.5 (inactive)
9,N#Cc1cc([N+](=O)[O-])ccc1Oc1cccc(/C=N/NC(=O)c2ccc(Cl)cc2)c1,1.1 (inactive)
10,Cc1ccc(C(c2sc3nc(C)nn3c2O)N2CCN(c3ccc(F)cc3)CC2)cc1 (stereo not given),1.7 (inactive)
11,COc1cc(OC)c(C(=O)NC2CCCCCC2)cc1OC,1.7 (inactive)
12,COc1ccc(C(=O)NCCc2ccc(S(N)(=O)=O)cc2)cc1OC,1 (inactive)
13,O=C(CN1C(=O)COc2ccccc21)Nc1ccc(F)cc1,2.5 (active)
14,O=S(=O)(NC1CCCCC1)c1ccc(F)c2ccccc12,0.7 (inactive)
15,CCOC(=O)c1nn(-c2cccc(C)c2)cc1C(=O)c1ccccc1,1.8 (inactive)
16,Cc1c(C(=O)N2CCOCC2)[nH]c2ccc(OCc3ccccc3)cc12,2 (active)
17,CSc1nc(-c2ccco2)nn1C(=O)CCc1ccccc1,1.1 (inactive)
18,CCc1ccccc1NC(=O)CSc1nnc([C@@H](NC(=O)OC(C)(C)C)C(C)C)o1,1.4 (inactive)
19,CN(C)S(=O)(=O)c1ccc(NC(=O)COC(=O)c2n[nH]c3ccccc23)cc1,1 (inactive)
20,CCc1ccccc1NC(=O)CSc1nnc([C@@H](NC(=O)OC(C)(C)C)C(C)CC)o1 (stereo not given in full),2 (active)
21,S=C(NCc1cccs1)Nc1ccc(Cl)cc1,0.9 (inactive)
22,CCn1c(Cc2cccs2)nnc1SCC(=O)c1ccc(C)cc1,1.5 (inactive)
23,CNC(=O)CN1C(=O)c2ccccc2S1(=O)=O,0.9 (inactive)
24,Cc1nc2nc(C)c(CCC(=O)N3CCN(c4ccccc4)CC3)c(C)n2n1,0.8 (inactive)
25,O=C(NCc1ccco1)c1ccc(Cn2c(=O)c3sccc3n(Cc3ccc(F)cc3)c2=O)cc1,1.3 (inactive)

row,SMILES,activation fold
1,CCC(=O)Nc1ccc(C(=O)Nc2cc(C)on2)cc1,0.9 (inactive)
2,O=C(CCCOc1ccccc1)NCc1ccco1,1.1 (inactive)
3,COc1ccc(C(C)=O)cc1CN1C(=O)NC2(CCCCC2C)C1=O (stereo not given),1 (inactive)
4,Cc1cc(C)nc(SC(C)C(=O)N/N=C/c2cccs2)n1 (stereo not given),0.9 (inactive)
5,COc1ccccc1NS(=O)(=O)N(C)C,0.8 (inactive)
6,O=C(Nc1nnc(SCc2ccccc2)s1)c1ccco1,1.1 (inactive)
7,O=C1C=C(c2ccc(Cl)cc2)C(=O)N1Nc1ccccc1,0.9 (inactive)
8,CC(C)NS(=O)(=O)c1ccc(OCC(=O)Nc2ccc3c(c2)OCCO3)cc1,0.7 (inactive)
9,COc1ccccc1NC(=O)c1ccc2nc(N3C(=O)CCC3=O)sc2c1,1.1 (inactive)
10,CCCCC(=O)N/N=C(\C)CC(=O)Nc1cc(Cl)ccc1OC,0.9 (inactive)
11,Cc1cccc(N2C(=O)C3C(c4ccccc4)OC4(C(=O)c5ccccc5C4=O)C3C2=O)c1 (stereo not given),1.2 (inactive)
12,COc1cccc(N2C(=O)CC(N3CCN(S(=O)(=O)c4ccccc4)CC3)C2=O)c1 (stereo not given),1.4 (inactive)
13,NC(CSC12CC3CC(CC(C3)C1)C2)C(=O)O (stereo not given),2 (active)
14,CCOc1nnc(C)c2c(C)n(-c3cccc(Cl)c3)nc12,2.1 (active)
15,Cc1cccc(N(CC(=O)N2CCOCC2)S(C)(=O)=O)c1,0.8 (inactive)
16,Cn1c(SCC(=O)NC2CCCCC2)nnc1-c1cc2ccccc2o1,1.1 (inactive)
17,CCCc1nnc(NC(=O)c2cccs2)s1,0.9 (inactive)
18,CCOC(=O)c1c(NC(=O)CCl)sc(C(=O)N(CC)CC)c1C,1.7 (inactive)
19,O=C(CN1C(=O)C2C3C=CC(C3)C2C1=O)NCCc1ccccc1Cl (stereo not given),0.9 (inactive)
20,O=C(CN1CCSCC1)N/N=C/c1ccc(F)cc1F,1 (inactive)
21,O=C(Nc1ccc2ccccc2c1)Nc1ccc2snnc2c1,0.9 (inactive)
22,CCOC(=O)Cc1csc(NC(NC(=O)OCC)(C(F)(F)F)C(F)(F)F)n1,0.9 (inactive)
23,Cc1ccc(-c2cnc(NC(=O)CCC(=O)N(C)Cc3ccccc3)n2C)cc1,1.5 (inactive)
24,COc1ccc(C(=O)NC(=S)Nc2ccccc2N2CCN(S(C)(=O)=O)CC2)cc1OC,1 (inactive)
25,Cc1ccc(SC(=O)COc2ccc(C)c(C)c2)cc1,1 (inactive)
